We go through 123 compounds from PubChem BioAssay AID492952 (Southern Research Specialized Biocontainment Screening …, 2010).

Hit rate of the full screen: of about 2,300 compounds, about 1,500 (65%) were called active. The rule behind the calls is not given here. The set was probably picked from earlier hits. The list shows a part of the results. Entries with a potency or affinity are not part of this list.

The assay in a line: replicating M. tuberculosis growth inhibition, dose response, non-replicating M. tuberculosis project, H37Rv (AID 492952).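 Note: Mycobacterium tuberculosis grown in culture; growth inhibition read after a week of incubation.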 Particulars: series mostly up to 50 µM.
With `CNC(=O)c1[nH]cnc1C(=O)Nc1ccc(Cl)cc1`, the call was inactive.

`COc1ccc(/C(=N/O)C(C)(C)NO)cc1`: the compound was called inactive.

`CC1COC(=O)C(NNc2ccc(Cl)c(Cl)c2)=N1` (stereo not drawn): the compound was classed as inactive.

`CCOC(=O)C1CCCN(Cc2ccc(OCc3ccccc3)cc2)C1` (stereo not drawn): the call was inactive.

In the case of `O=C(NC(=S)NCCc1ccccc1)c1ccccc1`, the outcome was inactive.

`CC(C)c1ccc(N2C(=O)CC(Sc3ncn[nH]3)C2=O)cc1` (stereo not drawn): the compound was called inactive.

As to `CC1=NN(C(=O)c2csc(C)c2)C(O)(C(F)(F)F)C1` (stereo not drawn), the outcome was inactive.

For the compound `CC1=NN(C(=O)c2csc(C(C)C)c2)C(O)(C(F)(F)F)C1` (stereo not drawn), the result was inactive.

In the case of `O=C(COC(=O)c1ccc(Br)o1)Nc1ncc([N+](=O)[O-])s1`, the compound was called inactive.

On to `Nc1cccn2c(-c3ccc(Cl)cc3)cnc12`, for which the call was inactive.

Regarding `CC1CC(C)CN(CCOCCSc2ccc(Cl)cc2)C1` (stereo not drawn), the compound was classed as inactive.

Regarding `Clc1ccc(CN2C3=NCCCN3c3ccccc32)cc1`, the compound was called inactive.

For the compound `COc1ccc(C(=O)CCS(=O)(=O)c2ccc(C)cc2)cc1OC`, the result was inactive.

Turning to `O=C1CC(=O)CC(c2ccccc2)C1`, the compound was classed as inactive.

Regarding `O=C(NCc1nnc(SC/C=C/c2ccccc2)o1)c1ccco1`, the compound was called inactive.

Consider `CCN1CCC(=NNC(=O)c2ccco2)CC1`, for which the call was inactive.

Regarding `Cc1occc1C(=O)N/N=C/C(Br)=C\c1ccccc1`, the compound was called inactive.

`O=C(Nc1nnc(COc2ccc(Cl)cc2)s1)c1ccco1`: the compound was classed as inactive.

As for `CC1=NN(C(=O)CCCc2ccccc2)C(O)(C(F)(F)F)C1` (stereo not drawn), the compound was classed as inactive.

As for `Cc1cc(C)cc(OC(=O)c2cccnc2)c1`, the outcome was inactive.

Take `Cc1n[nH]c(C)c1CCNC(=O)C1CCC(=O)N(Cc2ccccc2F)C1` (stereo not drawn): the outcome was inactive.

For `COc1ccc2c3c(cccc13)OCC2=O`, the compound was classed as inactive.

In the case of `O=C1/C(=C/c2cccs2)COc2ccccc21`, the compound was called inactive.

With `S=C1NC2(CCCC2)N=C1c1ccccc1`, the result was inactive.

As for `CCOC(=O)Nc1cccc(OCC(=O)Nc2ccc(OC)cc2OC)c1`, the result was inactive.

Turning to `CCOc1ccc(C(=O)N/N=C(/C)C2C(=O)c3ccccc3C2=O)cc1`, the call was inactive.

Regarding `NC(=O)COc1ccc2cc(-c3ccc(F)cc3)c(=O)oc2c1`, the result was inactive.

On to `CCOc1c(OC(C)=O)ccc(/C=C2\N=C(SCC)SC2=O)c1[N+](=O)[O-]`, for which the compound was called inactive.

As to `COc1ccc(-c2nnc(SCC(C)C)o2)cc1`, the result was inactive.

With `Brc1ccc(CSc2nnc(-c3ccco3)o2)cc1`, the compound was classed as inactive.

With `Cc1ccc(CSc2nnc(-c3cccnc3)o2)cc1`, the result was inactive.

For the compound `O=[N+]([O-])c1ccc(CSc2nnc(-c3cccnc3)o2)cc1`, the call was inactive.

For `O=C1CC(N2CCC(C(=O)N3CCCCC3)CC2)C(=O)N1` (stereo not drawn), the compound was called inactive.

In the case of `C#CCSc1nnc(-c2ccc(O)cc2)o1`, the result was inactive.

For `CC(C)c1ccc(OCC(=O)NCc2ccccc2)cc1`, the compound was called inactive.

With `Cc1cc(Br)ccc1OCCCCN1CCCCC1`, the compound was called inactive.

On to `O=C(NCc1ccc(F)cc1)c1cnccn1`, for which the outcome was inactive.

On to `COc1ccc(Cc2nnc(-c3ccccc3)o2)cc1`, for which the call was inactive.

In the case of `O=C(c1ccc(-c2ccc([N+](=O)[O-])cc2)o1)N1CCN(S(=O)(=O)c2cccs2)CC1`, the compound was classed as inactive.

Take `Cc1ccc2[nH]c3c(c2c1)CCCC3NCCO` (stereo not drawn): the outcome was inactive.

For `COCCCn1c(=NC(=O)c2ccccc2)c(C#N)cc2c(=O)n3cccc(C)c3nc21`, the outcome was inactive.

As to `Cc1cc(Cl)ccc1NNC(=O)c1c(C)noc1C`, the compound was classed as inactive.

Take `CCOC(=O)c1sc(NC(=O)CCN2CCOCC2)c(C(=O)OCC)c1C`: the compound was classed as inactive.

On to `CCOC(=O)c1ccsc1NC(=O)CCS(=O)(=O)c1ccccc1`, for which the compound was classed as inactive.

With `CC1(C)CC(=O)C=C(Nc2ccccc2N)C1`, the outcome was inactive.

In the case of `Nc1ccc(Nc2ccccc2)cc1`, the call was inactive.

As for `Cc1ccc(Sc2ncccc2N)cc1`, the result was inactive.

Take `CN(C)/C=C1/C(=O)N(c2ccc([N+](=O)[O-])cc2)N=C1c1ccccc1`: the compound was called inactive.

Regarding `Cc1cc2cc(CNC(=O)C3CCCC3)ccc2n1C`, the call was inactive.

`CC1(C)Oc2ccc(NC(=O)C3COc4ccccc4O3)cc2O1` (stereo not drawn): the call was inactive.

Consider `S=C(Nc1ccc2c(c1)OCO2)Nc1ccc2c(c1)OCO2`, for which the result was inactive.

On to `O=C(c1ccccc1)n1c(=O)c(F)cn(COCCBr)c1=O`, for which the call was inactive.

For `O=C(CCc1ccccc1F)N1CCN(c2ccccc2)CC1`, the compound was called inactive.

On to `COc1ccc([N+](=O)[O-])c(S(=O)(=O)c2ccc(Cl)cc2)n1`, for which the compound was called inactive.

As for `CCOC(=O)N1CCC(NS(=O)(=O)c2cc3c(cc2Cl)NC(=O)CO3)CC1`, the outcome was inactive.

`O=C(Cc1ccccc1)Nc1ccc(C(=O)NCC2COc3ccccc3O2)cc1` (stereo not drawn): the outcome was inactive.

Consider `O=C(Nc1sc2c(c1C(=O)O)CCCC2)c1ccc(F)cc1`, for which the outcome was inactive.

Regarding `O=C(Nc1ncc2c(n1)-c1ccccc1OC2)c1ccc(F)cc1`, the result was inactive.

As to `O=C(CCc1ccccc1)N/N=C/c1cc(Br)ccc1O`, the compound was classed as inactive.

For `COc1ccc(N/N=C/c2c(C(=O)O)ccc3ccccc23)cc1`, the outcome was inactive.

As to `O=C(Nc1nccs1)c1ccc(Br)cc1`, the call was inactive.

Turning to `CC(C)c1nnc(NC(=O)c2sc3ccccc3c2Cl)s1`, the result was inactive.

Turning to `C=C1Cn2c(nnc2-c2ccc(Cl)cc2)S1`, the compound was called inactive.

Turning to `COc1ccc(N=N/C(=C\O)C(=O)c2ccco2)cc1`, the outcome was inactive.

For the compound `Clc1ccc(Cc2nnc(-c3cccs3)o2)cc1`, the outcome was inactive.

With `COCc1[nH]nc2c1C(c1sccc1C)C(C#N)=C(N)O2` (stereo not drawn), the call was inactive.

On to `Cc1cccc(NC(=O)c2cc3ccccc3oc2=O)c1`, for which the call was inactive.

For the compound `Cc1cccc(NC(=O)COC(=O)c2cc3ccccc3oc2=O)c1`, the result was inactive.

For `O=C(NCc1ccccc1)c1cc2ccccc2oc1=O`, the compound was called inactive.

As for `O=C(COC(=O)c1cc2ccccc2oc1=O)Nc1ccc(F)cc1F`, the result was inactive.

For the compound `NNC(=O)CNC(=O)C12CC3CC(CC(C3)C1)C2`, the outcome was inactive.

Take `COc1ccc2c(c1)C(=C(C#N)C#N)C(=O)N2CCc1ccccc1`: the outcome was inactive.

In the case of `COc1ccc(OC(=O)C(C)N2C(=O)c3ccccc3C2=O)cc1` (stereo not drawn), the compound was called inactive.

Consider `CCN1/C(=C(\O)c2ccccc2)C(=O)c2ccccc2S1(=O)=O`, for which the outcome was inactive.

As for `Cc1cccc2nc(CSc3nc4cc([N+](=O)[O-])ccc4s3)cn12`, the outcome was inactive.

For `CC(C)CN1C(=O)CC(Sc2ccccc2C(=O)O)C1=O` (stereo not drawn), the compound was called inactive.

As to `COc1ccc(CCCC(=O)NCc2ccccc2)cc1C`, the compound was called inactive.

As for `COc1cc(CNC2CCCC2)cc(Cl)c1OCc1ccc(F)cc1`, the compound was called inactive.

Regarding `NC(=O)C1(N2CCCCC2)CCN(C2CC(=O)N(CCc3ccccc3)C2=O)CC1` (stereo not drawn), the outcome was inactive.

Take `O=C(NCc1ccco1)c1nc2ccccc2s1`: the result was inactive.

Take `CCCCCCOc1ccc(C(=O)O)cc1C#N`: the result was inactive.

Regarding `CC(C)(C)CC(=O)NC(=S)NCc1ccco1`, the compound was called inactive.

Turning to `COc1ccc(S(=O)(=O)N(C(C)=O)c2ccc(OC(C)=O)c3ccccc23)cc1[N+](=O)[O-]`, the compound was classed as inactive.

For `Cc1nc2scc(-c3ccccc3)c2c(=O)o1`, the outcome was inactive.

For the compound `CCOC(=O)c1ccc(NC(=O)CCSCCc2ccccn2)cc1`, the outcome was inactive.

Consider `CCOC(=O)c1ccc(NC(=O)NS(=O)(=O)c2ccc(C)cc2)cc1`, for which the compound was classed as inactive.

As for `Cc1ccc(CCC(=O)Nc2ccc([N+](=O)[O-])cc2)o1`, the compound was classed as inactive.

As to `O=C(NNc1ccc([N+](=O)[O-])cc1)C1CC2CCCC(C1)C2=O` (stereo not drawn), the compound was called inactive.

Regarding `CC(NC(=O)c1cccc(F)c1)C1CC2CCC1C2` (stereo not drawn), the outcome was inactive.

`O=C(N/N=C/C=C/c1ccccc1)c1cccs1`: the compound was classed as inactive.

`O=C(Nc1cccnc1)c1cc(Cl)ccc1Cl`: the call was inactive.

Consider `Cn1c(-c2cccc([N+](=O)[O-])c2)cnc1NCc1cccc(F)c1`, for which the call was inactive.

Turning to `Cc1ccccc1C1=N/C(=C/c2cccnc2)C(=O)O1`, the compound was classed as inactive.

With `O=C1OC(/C=C/c2ccccc2)=NC/1=C\c1cccnc1`, the outcome was inactive.

For `O=C(COc1ccc2ccccc2c1Br)N1CCCC1`, the result was inactive.

`Cc1cc(OCCCn2ccnc2)ccc1C(C)C`: the compound was classed as inactive.

Consider `O=S(=O)(c1ccc(Cl)c2ccccc12)N1CCCC1`, for which the compound was called inactive.

`Cc1ccc(C(=O)COC(=O)CCc2ccc(S(=O)(=O)N3CCCCC3)cc2)cc1`: the compound was classed as inactive.

Turning to `O=C(COc1c(Br)cc(Br)c2cccnc12)N1CCCCC1`, the outcome was inactive.

Regarding `CCOC(=O)C1CCCN(Cc2nc(Cc3ccccc3Cl)no2)C1` (stereo not drawn), the outcome was inactive.

Turning to `COc1cc(NC(=O)N2CCOCC2)cc(OC)c1`, the compound was called inactive.

In the case of `Cc1cc(C)nc(SC2CC(=O)N(c3ccc(C)c(C)c3)C2=O)n1` (stereo not drawn), the call was inactive.

`CC(=O)Nc1ccc(NC(=O)[C@@H]2CCCC[C@@H]2C(=O)O)cc1`: the result was inactive.

On to `Cc1nc(C(=O)Nc2ccccc2)sc1C(=O)Nc1ccccc1`, for which the compound was classed as inactive.

With `NC(N)=N/N=C/c1cc([N+](=O)[O-])ccc1O`, the result was inactive.

Turning to `NC(=O)N/N=C\c1cc(Br)ccc1O`, the compound was classed as inactive.

Regarding `O=C1N=c2ccccc2=C1c1c(O)n(-c2cccc(F)c2)[nH]c1=O`, the result was inactive.

For `N/C(=N\OC(=O)c1cccc2ccccc12)c1cccnc1`, the result was inactive.

For `O=C(Cc1c(F)cccc1Cl)Nc1ncc([N+](=O)[O-])s1`, the outcome was inactive.

For the compound `Cc1ccc(C(=O)O/N=C(\N)c2cccc([N+](=O)[O-])c2)cc1`, the outcome was inactive.

On to `N/C(=N\OC(=O)c1cccc(Br)c1)c1ccc([N+](=O)[O-])cc1`, for which the compound was called inactive.

For the compound `O=C(COc1ccccc1)Nc1ccc(F)cc1`, the call was inactive.

With `CCCNC(=O)NC(=O)COc1ccc2oc3ccccc3c2c1`, the call was inactive.

As to `N#CC1=C(N)Oc2c(ccc3cccnc23)C1c1ccccc1` (stereo not drawn), the outcome was inactive.

As for `O=C(NCCc1cccc(Cl)c1)c1cc2ccccc2oc1=O`, the compound was called inactive.

With `COCCCC1CCN(Cc2nc(-c3ccccc3)no2)CC1`, the compound was called inactive.

Turning to `CC(C)(C)OC(=O)NCCC(=O)Oc1ccc2ccc(=O)oc2c1`, the call was inactive.

For the compound `O=C(NC(=S)Nc1ccc(F)cc1)C1CCCCC1`, the result was inactive.

For the compound `O=C(N/N=C/c1cccc([N+](=O)[O-])c1O)c1cccs1`, the compound was called inactive.

Take `O=C(O)c1ccccc1-c1ccccc1C(=O)Nc1nc2ccccc2s1`: the outcome was inactive.

`O=C(O)c1ccccc1C(=O)NNc1ccc(Cl)cc1`: the result was inactive.

Turning to `O=C(NCCN1C(=O)S/C(=C\c2ccccc2F)C1=O)C1CCN(S(=O)(=O)c2cccs2)CC1`, the compound was classed as inactive.

In the case of `O=S(=O)(Nc1ccc(O)c2ccccc12)c1ccc(F)cc1`, the result was inactive.
